# Columns and labels:
# Experiment in all cases: DAPPL (digital affinity profiling via proximity ligation, sequencing); 10 mM Tris-HCl pH 7.5, 50 mM NaCl, 1 mM DTT, 4% glycerol, room temperature, 30 min; GST-TFs on glutathione beads, 16-mer random dsDNA library, 0.1% formaldehyde crosslink after washing; high values mean tight binding
# HSF1 = HSF1 (Homo sapiens, UniProt Q00613 1-529); settings: protein: recombinant; tags: N-terminal GST; chain copies: 3; dsDNA, one strand shown
# Outline: (§1)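 Binding signal is each hexamer's read frequency for a factor divided by its frequency in the tag-only sample. The factors were GST-fused human transcription factors from yeast, captured on glutathione beads, DNA-barcoded and pooled with that sample. Pools were incubated with 200 nmole of a random double-stranded 16-mer DNA library in Tris/NaCl/DTT/glycerol buffer at room temperature for 30 min, then washed, crosslinked with 0.1% formaldehyde, proximity-ligated with BsaI/T4 ligase (1 h, 37 °C), PCR-amplified and sequenced on an Illumina NextSeq500.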
# ELK1 = target: T1, ELK1 (Homo sapiens, UniProt P19419 1-428); settings: protein: recombinant; tags: N-terminal GST; dsDNA, one strand shown
# T1 sequence: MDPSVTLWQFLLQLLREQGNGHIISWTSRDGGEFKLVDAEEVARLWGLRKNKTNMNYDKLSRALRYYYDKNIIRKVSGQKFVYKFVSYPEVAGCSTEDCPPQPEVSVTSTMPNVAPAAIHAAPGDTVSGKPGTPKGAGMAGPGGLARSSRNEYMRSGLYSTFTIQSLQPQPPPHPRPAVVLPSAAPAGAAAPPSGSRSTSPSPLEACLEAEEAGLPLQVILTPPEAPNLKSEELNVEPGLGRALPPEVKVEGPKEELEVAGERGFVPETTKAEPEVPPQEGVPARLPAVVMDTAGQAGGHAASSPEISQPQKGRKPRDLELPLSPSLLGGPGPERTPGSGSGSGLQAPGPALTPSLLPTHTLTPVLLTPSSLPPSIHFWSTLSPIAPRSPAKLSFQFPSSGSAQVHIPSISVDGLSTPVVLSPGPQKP
# Outline: as §1
# GABPA = target: T2, GABPA (Homo sapiens, UniProt Q06546 1-454); settings: protein: recombinant; tags: N-terminal GST; dsDNA, one strand shown
# T2 sequence: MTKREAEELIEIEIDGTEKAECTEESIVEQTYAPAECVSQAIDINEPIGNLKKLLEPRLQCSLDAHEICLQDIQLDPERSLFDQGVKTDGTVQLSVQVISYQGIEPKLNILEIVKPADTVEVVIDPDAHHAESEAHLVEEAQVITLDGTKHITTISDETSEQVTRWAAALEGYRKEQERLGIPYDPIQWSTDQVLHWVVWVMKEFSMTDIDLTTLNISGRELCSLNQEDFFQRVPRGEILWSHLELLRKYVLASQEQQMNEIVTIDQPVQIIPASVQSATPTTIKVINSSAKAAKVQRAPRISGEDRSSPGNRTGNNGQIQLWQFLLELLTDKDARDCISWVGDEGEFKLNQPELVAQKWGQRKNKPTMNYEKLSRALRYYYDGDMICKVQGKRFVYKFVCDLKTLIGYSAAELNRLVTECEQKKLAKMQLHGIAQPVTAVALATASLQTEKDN
# Outline: as §1
# ELF1 = ELF1 (Homo sapiens, UniProt P32519 1-619); settings: protein: recombinant; tags: N-terminal GST; dsDNA, one strand shown
# Outline: as §1
# ELK3 = target: T3, ELK3 (Homo sapiens, UniProt P41970 1-407); settings: protein: recombinant; tags: N-terminal GST; dsDNA, one strand shown
# T3 sequence: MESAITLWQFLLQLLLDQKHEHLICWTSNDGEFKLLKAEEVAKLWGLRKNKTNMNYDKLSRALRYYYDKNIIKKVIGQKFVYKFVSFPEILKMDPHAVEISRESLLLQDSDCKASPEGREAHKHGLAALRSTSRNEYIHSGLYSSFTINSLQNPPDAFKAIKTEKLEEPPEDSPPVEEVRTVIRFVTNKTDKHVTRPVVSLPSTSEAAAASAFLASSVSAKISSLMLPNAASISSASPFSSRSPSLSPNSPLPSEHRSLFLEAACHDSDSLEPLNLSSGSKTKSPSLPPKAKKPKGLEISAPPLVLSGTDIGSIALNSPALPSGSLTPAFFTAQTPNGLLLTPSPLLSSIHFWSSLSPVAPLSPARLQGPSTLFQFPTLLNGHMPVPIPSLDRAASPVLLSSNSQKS
# Outline: as §1
# SPIC = target: T4, SPIC (Homo sapiens, UniProt Q8N5J4 1-248); settings: protein: recombinant; tags: N-terminal GST; dsDNA, one strand shown
# T4 sequence: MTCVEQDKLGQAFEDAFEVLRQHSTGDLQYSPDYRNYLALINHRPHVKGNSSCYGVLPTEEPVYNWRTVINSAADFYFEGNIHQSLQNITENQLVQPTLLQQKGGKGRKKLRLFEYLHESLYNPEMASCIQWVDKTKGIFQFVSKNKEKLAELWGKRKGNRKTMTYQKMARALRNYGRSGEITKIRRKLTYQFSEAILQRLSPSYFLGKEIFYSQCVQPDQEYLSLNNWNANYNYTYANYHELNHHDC
# Outline: as §1
# ELK4 = target: T5, ELK4 (Homo sapiens, UniProt P28324-2 1-405); settings: protein: recombinant; tags: N-terminal GST; dsDNA, one strand shown
# T5 sequence: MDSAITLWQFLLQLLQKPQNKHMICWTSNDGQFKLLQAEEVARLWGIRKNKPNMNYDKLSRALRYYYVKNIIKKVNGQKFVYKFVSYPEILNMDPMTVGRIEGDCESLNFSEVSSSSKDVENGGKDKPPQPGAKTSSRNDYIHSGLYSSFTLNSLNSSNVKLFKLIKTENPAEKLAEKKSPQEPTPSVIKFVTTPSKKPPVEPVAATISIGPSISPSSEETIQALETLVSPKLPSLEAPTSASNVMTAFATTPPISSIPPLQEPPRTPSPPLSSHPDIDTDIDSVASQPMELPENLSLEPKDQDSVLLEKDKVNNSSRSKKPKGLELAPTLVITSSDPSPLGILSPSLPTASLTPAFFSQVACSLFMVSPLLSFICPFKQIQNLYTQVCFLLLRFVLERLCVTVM
# Outline: as §1
# ETV2 = target: T6, ETV2 (Homo sapiens, UniProt O00321 1-342); settings: protein: recombinant; tags: N-terminal GST; dsDNA, one strand shown
# T6 sequence: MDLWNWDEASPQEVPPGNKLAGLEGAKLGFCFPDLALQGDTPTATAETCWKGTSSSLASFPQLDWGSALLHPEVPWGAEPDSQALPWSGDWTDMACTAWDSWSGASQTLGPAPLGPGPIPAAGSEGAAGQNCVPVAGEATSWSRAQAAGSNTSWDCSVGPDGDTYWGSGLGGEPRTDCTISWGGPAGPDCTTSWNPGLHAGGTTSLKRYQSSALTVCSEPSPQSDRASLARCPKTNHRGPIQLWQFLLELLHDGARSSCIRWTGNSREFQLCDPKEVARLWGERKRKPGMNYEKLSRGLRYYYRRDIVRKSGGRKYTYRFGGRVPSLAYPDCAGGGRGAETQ
# Outline: as §1
# CRX = CRX (Homo sapiens, UniProt O43186 1-299); settings: protein: recombinant; tags: N-terminal GST; dsDNA, one strand shown
# Outline: as §1
# ERF = target: T7, ERF (Homo sapiens, UniProt P50548 1-548); settings: protein: recombinant; tags: N-terminal GST; dsDNA, one strand shown
# T7 sequence: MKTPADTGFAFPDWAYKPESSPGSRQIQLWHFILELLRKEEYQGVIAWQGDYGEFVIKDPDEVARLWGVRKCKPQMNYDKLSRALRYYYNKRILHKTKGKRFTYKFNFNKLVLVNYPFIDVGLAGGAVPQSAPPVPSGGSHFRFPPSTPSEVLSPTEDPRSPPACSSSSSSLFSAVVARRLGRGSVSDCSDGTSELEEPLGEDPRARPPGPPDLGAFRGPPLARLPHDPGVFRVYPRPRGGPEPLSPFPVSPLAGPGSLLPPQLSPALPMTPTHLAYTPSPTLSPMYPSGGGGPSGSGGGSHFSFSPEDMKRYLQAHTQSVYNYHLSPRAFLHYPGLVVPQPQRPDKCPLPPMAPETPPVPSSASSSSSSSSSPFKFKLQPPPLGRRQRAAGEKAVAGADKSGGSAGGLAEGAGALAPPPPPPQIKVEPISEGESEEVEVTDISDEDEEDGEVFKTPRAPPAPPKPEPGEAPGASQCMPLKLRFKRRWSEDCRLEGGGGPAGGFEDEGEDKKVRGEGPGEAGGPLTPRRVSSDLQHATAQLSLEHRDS
# Outline: as §1
# SPDEF = target: T8, SPDEF (Homo sapiens, UniProt O95238 1-335); settings: protein: recombinant; tags: N-terminal GST; dsDNA, one strand shown
# T8 sequence: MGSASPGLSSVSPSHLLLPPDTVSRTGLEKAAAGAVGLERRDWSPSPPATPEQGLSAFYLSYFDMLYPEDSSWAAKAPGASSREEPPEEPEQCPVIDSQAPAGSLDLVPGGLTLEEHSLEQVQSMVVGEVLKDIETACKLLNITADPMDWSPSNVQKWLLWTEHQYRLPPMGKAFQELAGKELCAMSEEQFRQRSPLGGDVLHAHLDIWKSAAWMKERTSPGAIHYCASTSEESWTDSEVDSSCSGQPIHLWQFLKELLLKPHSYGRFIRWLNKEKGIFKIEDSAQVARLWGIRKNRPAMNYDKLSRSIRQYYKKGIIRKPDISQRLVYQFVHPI
# Outline: as §1
# ETV7 = target: T9, ETV7 (Homo sapiens, UniProt Q9Y603 1-341); settings: protein: recombinant; tags: N-terminal GST; dsDNA, one strand shown
# T9 sequence: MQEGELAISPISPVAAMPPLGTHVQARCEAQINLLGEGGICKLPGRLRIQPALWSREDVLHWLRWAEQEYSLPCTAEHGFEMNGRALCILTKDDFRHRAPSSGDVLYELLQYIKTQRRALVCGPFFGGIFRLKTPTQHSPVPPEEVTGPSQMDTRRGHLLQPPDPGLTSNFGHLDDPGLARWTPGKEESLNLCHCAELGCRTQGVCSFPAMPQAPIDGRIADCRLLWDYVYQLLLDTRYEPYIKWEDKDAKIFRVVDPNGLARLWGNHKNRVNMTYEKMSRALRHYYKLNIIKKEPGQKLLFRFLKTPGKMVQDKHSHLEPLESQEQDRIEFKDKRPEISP
# Outline: as §1
# ETV3 = target: T10, ETV3 (Homo sapiens, UniProt P41162-2 1-143); settings: protein: recombinant; tags: N-terminal GST; dsDNA, one strand shown
# T10 sequence: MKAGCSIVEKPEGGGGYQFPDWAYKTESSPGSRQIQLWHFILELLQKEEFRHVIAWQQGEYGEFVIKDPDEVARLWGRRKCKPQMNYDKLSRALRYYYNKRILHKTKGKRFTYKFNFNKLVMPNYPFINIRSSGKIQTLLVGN
# Outline: as §1
# Sequence of HSF1 (Q00613 whole entry, the tested form may be a part): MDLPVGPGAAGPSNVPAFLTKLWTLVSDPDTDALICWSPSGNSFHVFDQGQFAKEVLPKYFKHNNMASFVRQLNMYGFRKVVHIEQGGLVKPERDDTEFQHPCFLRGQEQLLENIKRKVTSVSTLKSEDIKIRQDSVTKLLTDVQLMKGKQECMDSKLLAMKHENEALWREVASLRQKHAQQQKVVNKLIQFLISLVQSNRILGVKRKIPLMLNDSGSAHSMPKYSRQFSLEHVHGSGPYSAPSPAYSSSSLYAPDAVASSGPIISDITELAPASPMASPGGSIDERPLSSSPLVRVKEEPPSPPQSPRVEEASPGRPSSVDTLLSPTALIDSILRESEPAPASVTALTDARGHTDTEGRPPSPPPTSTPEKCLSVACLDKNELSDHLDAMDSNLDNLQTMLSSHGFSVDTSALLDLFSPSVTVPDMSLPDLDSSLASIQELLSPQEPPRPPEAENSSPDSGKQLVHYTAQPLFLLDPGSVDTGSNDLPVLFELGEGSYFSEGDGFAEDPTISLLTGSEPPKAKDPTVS
# Sequence of ELF1 (P32519 whole entry): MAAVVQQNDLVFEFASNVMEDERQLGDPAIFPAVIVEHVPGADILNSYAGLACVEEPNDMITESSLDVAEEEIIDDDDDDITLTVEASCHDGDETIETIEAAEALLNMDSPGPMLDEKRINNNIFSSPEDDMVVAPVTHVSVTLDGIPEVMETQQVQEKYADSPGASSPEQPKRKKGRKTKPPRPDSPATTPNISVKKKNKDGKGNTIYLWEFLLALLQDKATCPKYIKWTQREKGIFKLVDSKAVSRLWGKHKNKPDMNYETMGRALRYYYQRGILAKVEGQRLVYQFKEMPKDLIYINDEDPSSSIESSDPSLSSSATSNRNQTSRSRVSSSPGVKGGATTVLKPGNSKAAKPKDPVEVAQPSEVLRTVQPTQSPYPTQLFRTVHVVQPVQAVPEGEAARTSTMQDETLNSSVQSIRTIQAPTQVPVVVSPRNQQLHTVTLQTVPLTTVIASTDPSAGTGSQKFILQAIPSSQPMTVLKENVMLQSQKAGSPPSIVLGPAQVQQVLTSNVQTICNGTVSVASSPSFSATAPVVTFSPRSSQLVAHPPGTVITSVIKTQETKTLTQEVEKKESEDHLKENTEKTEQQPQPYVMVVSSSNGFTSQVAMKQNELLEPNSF
# Sequence of CRX (O43186 whole entry): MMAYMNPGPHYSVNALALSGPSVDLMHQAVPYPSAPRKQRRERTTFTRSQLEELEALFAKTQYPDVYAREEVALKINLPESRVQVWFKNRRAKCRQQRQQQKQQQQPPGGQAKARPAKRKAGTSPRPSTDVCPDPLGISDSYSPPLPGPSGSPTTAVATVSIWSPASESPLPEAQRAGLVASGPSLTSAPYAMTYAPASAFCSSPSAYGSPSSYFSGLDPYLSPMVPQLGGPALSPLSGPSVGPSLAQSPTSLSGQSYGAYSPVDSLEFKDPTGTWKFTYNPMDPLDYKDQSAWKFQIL
sequence,measurement,setting,value
ACGAGA,binding signal,HSF1,"1.14 fold enrichment (6-mer frequency, TF over GST control)"
GCTGGA,binding signal,HSF1,"1.19 fold enrichment (6-mer frequency, TF over GST control)"
GAGAAG,binding signal,HSF1,"1.22 fold enrichment (6-mer frequency, TF over GST control)"
CGCGAA,binding signal,ELK1,"1.04 fold enrichment (6-mer frequency, TF over GST control)"
same,binding signal,GABPA,"1.01 fold enrichment (6-mer frequency, TF over GST control)"
same,binding signal,ELF1,"1.03 fold enrichment (6-mer frequency, TF over GST control)"
same,binding signal,ELK3,"1.05 fold enrichment (6-mer frequency, TF over GST control)"
same,binding signal,HSF1,"1.76 fold enrichment (6-mer frequency, TF over GST control)"
same,binding signal,SPIC,"1.02 fold enrichment (6-mer frequency, TF over GST control)"
same,binding signal,ELK4,"1.08 fold enrichment (6-mer frequency, TF over GST control)"
same,binding signal,ETV2,"1.11 fold enrichment (6-mer frequency, TF over GST control)"
same,binding signal,CRX,"1.05 fold enrichment (6-mer frequency, TF over GST control)"
same,binding signal,ERF,"1.01 fold enrichment (6-mer frequency, TF over GST control)"
same,binding signal,SPDEF,"1.01 fold enrichment (6-mer frequency, TF over GST control)"
same,binding signal,ETV7,"1.1 fold enrichment (6-mer frequency, TF over GST control)"
same,binding signal,ETV3,"1.01 fold enrichment (6-mer frequency, TF over GST control)"
CGAAGA,binding signal,HSF1,"1.19 fold enrichment (6-mer frequency, TF over GST control)"
